Results from PubChem BioAssay AID2653 (National Center for Advancing Translational Sciences (NCATS), 2010).
Inconclusive results are not listed. Activity calls are given as the source filed them. Calls come from the whole dose curve; as a rule, active = well fitted curve in the direction sought with a large enough effect; inconclusive = small, poorly fitted or top-dose-only effect, or another doubt; inactive = no such curve, though single readings can be large or run the other way.

Experiment: Secondary Assay for Activators of Human Pyruvate Kinase M2 isoform - Cell Titer Glo Cytotoxicity for Probe SAR
Conditions: HeLa viability, CellTiter-Glo ATP luminescence, 24 h; series mostly up to 58.2 µM
Protocol: NIH Chemical Genomics Center [NCGC]
Matthew G. Vander Heiden, M.D., Ph.D. [Harvard Medical School, 77 Avenue Louis Pasteur, Boston, MA 02115]
We have identified a series of activators of the M2 isoform of human pyruvate kinase. The assay described here examines the cytotoxicity of these compounds by measuring the total ATP content of Hela cells after 24 hrs of exposure to compound.
500 Hela cells/ 4ul in media (DMEM with high glucose, 10% FBS, 1x Pen Strep, 1x NEAA) were dispensed into a white solid 1536-microwell plate with a Thermo Multidrop. The plates were incubated at 37 degrees Celsius for 24 hours. The cells were then treated with compounds using the Kalypsys pin tool, delivering 23 nl of test compounds and the control doxorubicin. The plates were then incubated for an additional 24 hours at 37 degrees C after which 4 ul of Promega Cell-Titer Glo was dispensed using the Thermo Multidrop. The plates were incubated at room temperature for 10 min before reading luminescence on the Perkin Elmer ViewLux with images collected with 2x binning and a 5 sec exposure time.
For `Cc1ccc(NS(=O)(=O)c2cccc(F)c2)cc1C`, the outcome was “inactive”.
For `Cc1ccc(NS(=O)(=O)c2ccc3c(c2)oc(=O)n3C)cc1C`, the outcome was “inactive”.
With `O=C1CCc2cc(S(=O)(=O)Nc3cc(F)cc(Cl)c3)c(F)cc2N1` the outcome was “inactive”.
With `Cc1ccc2nc(-c3ccc(C)o3)c(Nc3ccc(Cl)cc3)n2c1` the outcome was “inactive”.
For `Cc1ccc(NS(=O)(=O)c2ccc3c(c2)CCN(C(=O)C(F)(F)F)C3)cc1C`, the outcome was “inactive”.
For `COc1ccc(-c2nc3cccc(C)n3c2Nc2ccc(C)cc2)cc1`, the outcome was “inactive”.
In the case of `Cc1ccc(NS(=O)(=O)c2cc3c(cc2N2CCCCC2)NC(=O)CC3)cc1C`, the outcome is reported as “inactive”.
For `Cc1ccccc1OC1=NS(=O)(=O)c2ccccc21`, the outcome was “inactive”.
With `Cc1ccc2nc(-c3ccc(C)o3)c(Nc3ccc4c(c3)OCO4)n2c1` the outcome was “inactive”.
For `Cc1ccn2c(NC3CCCCC3)c(-c3ccc(C)o3)nc2c1`, the outcome was “inactive”.
With `O=C1c2ccccc2C(=O)N1c1cnc2ccccc2c1` the outcome was “inactive”.
With `Cc1ccc(NS(=O)(=O)c2cc3c(cc2N2CCC2)NC(=O)CC3)cc1C` the outcome was “inactive”.
With `COc1cccc(NS(=O)(=O)c2ccc3c(c2)CCC(=O)N3)c1` the outcome was “inactive”.
In the case of `O=C1CCc2cc(S(=O)(=O)Nc3cccc(C(F)(F)F)c3)ccc2N1`, the outcome is reported as “inactive”.
With `COc1cc(F)c(S(=O)(=O)N2CCCN(S(=O)(=O)c3cccc(N)c3)CC2)c(F)c1` the outcome was “inactive”.
With `Nc1cccc(S(=O)(=O)N2CCCN(S(=O)(=O)c3ccc4c(c3)OCCO4)CC2)c1` the outcome was “inactive”.
In the case of `Cc1ccc(NS(=O)(=O)c2cccc(Cl)c2)cc1C`, the outcome is reported as “inactive”.
In the case of `O=C1c2ccccc2C(=O)N1Cc1ccccc1`, the outcome is reported as “inactive”.
With `O=C1CCc2cc(S(=O)(=O)Nc3cccnc3)ccc2N1` the outcome was “inactive”.
In the case of `Cc1ccc(NS(=O)(=O)c2cc3c(cc2C)NC(=O)CO3)cc1C`, the outcome is reported as “inactive”.
With `Cc1ccc(NS(=O)(=O)c2cc3c(cc2Cl)CCC(=O)N3)cc1C` the outcome was “inactive”.
In the case of `COc1ccc(S(=O)(=O)Nc2ccc(C)c(C)c2)cc1`, the outcome is reported as “inactive”.
For `O=C1c2ccccc2C(=O)N1c1ccccc1O`, the outcome was “inactive”.
In the case of `Cc1ccc(NS(=O)(=O)c2ccc3c(c2)n(C)c(=O)n3C)cc1C`, the outcome is reported as “inactive”.
For `O=C1c2ccccc2C(=O)N1Cc1ccncc1`, the outcome was “inactive”.
For `Cc1cc(NS(=O)(=O)c2ccc3c(c2)CCC(=O)N3)ccc1F`, the outcome was “inactive”.
With `Cc1ccc(NS(=O)(=O)c2ccc3c(c2)CCO3)cc1C` the outcome was “inactive”.
For `O=C1CCc2cc(S(=O)(=O)NCc3ccccc3)ccc2N1`, the outcome was “inactive”.
In the case of `O=C1c2ccccc2C(=O)N1c1cc(=O)c2ccccc2[nH]1`, the outcome is reported as “inactive”.
With `Cc1ccc(NS(=O)(=O)c2ccc3[nH]c(=O)[nH]c3c2)cc1C` the outcome was “inactive”.
For `O=C1c2ccccc2C(=O)N1c1ccncc1`, the outcome was “inactive”.
For `COc1ccc(NS(=O)(=O)c2ccc3c(c2)CCC(=O)N3)cc1`, the outcome was “inactive”.
In the case of `Cc1ccc(OC2=NS(=O)(=O)c3ccccc32)cc1`, the outcome is reported as “inactive”.
For `CN(C)c1cccc(S(=O)(=O)N2CCN(S(=O)(=O)c3ccc4c(c3)OCCO4)CC2)c1`, the outcome was “inactive”.
With `Cc1ccc(NS(=O)(=O)c2cc3c(cc2-c2ccccc2)NC(=O)CO3)cc1C` the outcome was “inactive”.
For `N#Cc1cccc(NS(=O)(=O)c2ccc3c(c2)CCC(=O)N3)c1`, the outcome was “inactive”.
With `Cc1ccc(NS(=O)(=O)c2ccc3c(c2)CCC(=O)N3)cc1` the outcome was “inactive”.
For `Cc1ccccc1NS(=O)(=O)c1ccc2c(c1)CCC(=O)N2`, the outcome was “inactive”.
With `COc1ccc(OC2=NS(=O)(=O)c3ccccc32)cc1` the outcome was “inactive”.
For `Cc1ccn2c(NCc3ccco3)c(-c3ccccc3)nc2c1`, the outcome was “inactive”.
